PubChem BioAssay AID504594 (Broad Institute, 2011)
Among all 2,000 compounds or so, fewer than 10 were called active. Only a sample is shown. Values without a mark were called inactive.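 The calls were made as follows: active = growth inhibition of at least 75% in every replicate, which also brings the mean inhibition to 75% or more; inconclusive = mean inhibition 75% or more but some replicate under 75%; inactive = the rest.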

Experiment: growth inhibition of PfHsp90-dependent yeast, primary screen, antimalarial PfHsp90 inhibitor project, S. cerevisiae, BacTiter-Glo luminescence (AID 504594);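 also: 0% = DMSO neutral control wells and 100% = 20 µM radicicol control wells; higher value means stronger growth inhibition because the sign is flipped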
Details: S. cerevisiae expressing PfHsp90, BacTiter-Glo growth, 48 h; at 9.4 µM; stronger effect = higher value

SMILES | growth inhibition
O=C(O)c1ccccc1C(=O)OCCCCOC(=O)c1ccccc1C(=O)O | -3.9%
COCc1cc(=O)[nH]c(/N=C(\N)Nc2ccc(Oc3ccccc3)cc2)n1 | -12.9%
Cn1c(Oc2ccc3c(c2)OCO3)nc2c1c(=O)n(Cc1ccccc1)c(=O)n2C | 5.1%
CCOC(=O)c1ccc(N2C(=O)C(CC(=O)NC)N(CCc3ccc(OC)c(OC)c3)C2=S)cc1 (stereo not given) | 8.13%
COc1ccc(C(=O)[C@H]2[C@H]3C(=O)N(c4ccccc4)C(=O)[C@H]3C3C=CC=NN32)cc1 (stereo not given in full) | 15.9%
O[C@H]1COC2C1OC[C@@H]2O (stereo not given in full) | -2.02%
COc1cccc(N2C(=O)[C@H]3C(C(=O)c4cnccn4)=NN[C@H]3C2=O)c1 | -1.02%
Cc1ccc2nc3c(cc(C(=O)NCC4CCCO4)c(=N)n3CCCOC(C)C)c(=O)n2c1 (stereo not given) | 4.47%
COc1ccccc1OCC(=O)O | -2.4%
Cc1ccccc1-c1nn(-c2ccc(F)cc2F)cc1CNCCN(C)C | -12.6%
COc1cc(C(=O)N/C(=C\c2cn(C)c3ccccc23)C(=O)NCCCO)cc(OC)c1OC | 13.5%
CC(=O)c1c(C)[nH]c(C(=O)OCc2ccccc2)c1C | -16%
Cc1ccccc1OCC(O)CN1CCN(C)CC1 (stereo not given) | 2.9%
CCSc1nc(O)c(C2OC(=O)c3c2ccc(OC)c3OC)c(=O)n1CC (stereo not given) | 9.9%
COC(=O)c1ccccc1NC(=O)NCc1ccccc1 | -7.31%
COc1ccc(CNC(=O)C2CCCN2C)cc1OC (stereo not given) | -16.4%
C=C(C)[C@@H]1CC=C(CN2CCC(N3CCC(C(=O)N4CCCC4)CC3)CC2)CC1 | -0.183%
N#Cc1cc2c([nH]c1=O)CCCC2 | 8.49%
CCOC(=O)N1CCc2[nH]c3ccc(C)cc3c2C1 | -0.0125%
CC(=O)N1CCn2c3c(c4cc(C)ccc42)CCCC31 (stereo not given) | -11.1%
COc1ccc(C(=O)CCN2CCc3cc(OC)c(OC)cc3C2)cc1 | 4.16%
Oc1ccc(COCc2ccccc2)c2cccnc12 | -6.18%
COc1ccc(CCNC(=O)CC(c2ccccc2)c2cccc(C)c2O)cc1OC (stereo not given) | -1.09%
Cn1cnc2c1c(=O)n(CC(O)CO)c(=O)n2C (stereo not given) | -5.12%

SMILES | growth inhibition
Cc1oc(/C=N/NC(=O)CC2(C)OCCO2)cc1Br | -11.1%
O=Cc1ccccc1Oc1ccccc1 | -0.351%
O=C(CN1C(=O)/C(=C/c2cccc(Br)c2)SC1=S)Nc1cccnc1 | -5.73%
Cc1nc2ccccc2n1CC(=O)NC1CCCC1 | -8.15%
Cc1ccc(CSCC(=O)N2CCCC2)cc1 | -5.17%
CS(=O)c1ccccc1O (stereo not given) | 14.9%
Cc1ccc2c(c1)c(C)cc(=O)n2CCC(=O)O | -4.29%
CC(=O)N1N=C(c2cccs2)CC1c1ccc(C)o1 (stereo not given) | 15.9%
OCCC1CN(Cc2ccccc2-c2ccco2)CCN1C1CCCC1 (stereo not given) | -5.78%
Cc1ccc2c(CN3CCN(Cc4ccc5c(c4)OCO5)CC3)cc(=O)oc2c1C | 0.516%
O=C(CN1CCN(Cc2ccccc2)CC1)N1CCCc2c1c(=O)oc1ccc(O)cc21 | -7.45%
C=CCNC(=O)c1ccc(-c2cccc([N+](=O)[O-])c2)o1 | 0.359%
O=C1Nc2ccc3sc4ccccc4c3c2C1=O | -1.28%
NC(N)=NC(N)=Nc1ccc2ccccc2c1 | -11.6%
CC1CCN(C(=O)Oc2ccccc2)CC1 | 5.73%
O=C(/C=C/c1ccc(F)cc1)NC(=S)N1CCCCC1c1cccnc1 (stereo not given) | 4.68%
COc1ccc(C(=O)NCC2OCCc3ccccc32)cc1 (stereo not given) | -3.22%
Cc1ccc(OCCCCn2ccnc2C)c(C)c1 | -3.77%
C=C(C)c1nc2cc(OC)c(OC)cc2c(=O)o1 | 12.6%
COc1cc(NC(=O)N[C@@H](Cc2ccccc2)C(=O)O)cc(OC)c1 | 5.35%
CCCCOn1c(C)c(C(C)=O)c2c3no[n+]([O-])c3ccc21 | -14.4%
COc1ccc(CCN2C(=O)CSC2c2ccc(OC)c(OC)c2)cc1OC (stereo not given) | 2.57%
N/C(Cc1ccc(Cl)cc1Cl)=N\OC(=O)c1ccc(Br)o1 | 30.5%
COc1cc2c(cc1O)CCN(C(=O)c1ccco1)C2C (stereo not given) | 3.62%

SMILES | growth inhibition
CN(C)CCOc1ccc(Cl)cc1C(C)(C)C | -0.977%
Cc1cc(Cl)cc2c1NC(=O)[C@]21[C@@H]2C(=O)N(Cc3ccccc3)C(=O)[C@@H]2[C@@H]2CCCN21 | 6.75%
Cc1ccccc1NC(=O)NCCc1c[nH]c2ccccc12 | 17.7%
CC(=O)C1=C(O)C(=O)OC1c1ccc(C)cc1 (stereo not given) | 14.7%
COc1ccc(C2NC(=O)c3ccccc3N2)cc1OC (stereo not given) | -3.61%
C[C@H](NC(=O)C1(c2ccccc2)CCN(C(=O)[C@H]2CSCN2C(=O)OC(C)(C)C)CC1)C(=O)O | -9.59%
COc1cccc(CC(=O)NCC2COc3ccccc3O2)c1OC (stereo not given) | 12.9%
O=CNC1CCCc2c1[nH]c1ccc(Cl)cc21 (stereo not given) | -7.59%
CC1(C)Cc2ccccc2C(C(Cc2ccccc2)C(N)=O)=N1 (stereo not given) | -4.58%
C[N+]12CCCCC1C(COC(=O)c1ccc3c(c1)OCO3)CCC2 (stereo not given) | 1.34%
CC12CCC(C(=O)NCc3ccccn3)(OC1=O)C2(C)C (stereo not given) | -9.47%
COc1ccc(C(=O)Nc2ncc3c(n2)CC(C)CC3=O)cc1 (stereo not given) | -12.5%
Cn1c(SCC(=O)c2ccccc2)nnc1-c1ccncc1 | 0.861%
COc1ccc(-c2cc(=O)oc3cc(OC(C)C(=O)O)ccc23)cc1 (stereo not given) | -0.213%
Cc1ccsc1C1NC(=O)c2ccccc2N1 (stereo not given) | -12.4%
O=C1NCC2=C1C(c1ccccc1)Nc1ccccc1N2 (stereo not given) | 6.48%
CC(C)N(Cc1nccn1C)C(=O)CC1C(=O)NCCN1Cc1ccccc1C(F)(F)F (stereo not given) | -0.671%
CN(Cc1c(C(=O)N(C)Cc2ccccc2)nc2ccccn12)CC1Cc2ccccc2O1 (stereo not given) | 11.4%
CCOCCn1c(C(C)O)nc2ccccc21 (stereo not given) | -8.58%
Cc1ccc(CN2CCN(Cc3cn[nH]c3C3CCCCC3)CC2CCO)cc1 (stereo not given) | -25.7%
O=c1nc2cccc3c2=c(/c1=C(\O)c1ccccc1)c1ccccc1c3=O | -23.6%
Cc1nc(N)sc1C(=O)N/N=C/c1ccco1 | -1.68%
CC(C)CCNC(=O)[C@H](CC(C)C)NC(=O)[C@H]1O[C@@H]1C(=O)O | -0.406%
COc1ccc2[nH]c(=O)c(CNC3CCCCC3)cc2c1 | -29%

SMILES | growth inhibition
CC(C)CN1CC(C(=O)O)CC1=O (stereo not given) | -3.33%
O=C(Cc1ccccc1[N+](=O)[O-])NCc1ccncc1 | 15%
CCc1cc2c(=O)c(-c3nc(C)cs3)c(CCCC(=O)O)oc2cc1O | -4.53%
COc1cccc(C2CCCN2Cc2nc(CCC(C)C)no2)c1 (stereo not given) | 11.4%
CCOC(=O)n1c(=O)oc2ccccc21 | -13.3%
O=C(c1cc2cc(Br)ccc2o1)N1CCCCC1 | 5.37%
O=C(CN1CC[n+]2c(-c3cccs3)csc21)c1ccc(Br)cc1 | -7.32%
COC1CCN(Cc2cn(Cc3ccccc3)nc2-c2cc3ccccc3o2)CC1 | 3.22%
Nc1nc2c(nc(SCc3ccccc3Br)n2C2OC(CO)C(O)C2O)c(=O)[nH]1 (stereo not given) | -22.3%
c1ccc(-c2ccc(C(c3ccccc3)n3ccnc3)cc2)cc1 (stereo not given) | 91.6% (active)
CC1(C)Oc2ccc(C#N)cc2[C@@H](N2CCCC2=O)[C@@H]1O | 7.78%
CC1(C)CC(=O)c2cnc(NC(=O)C3CCCC3)nc2C1 | 0.802%
COc1c2occc2c(OC)c2c(=O)cc(C(F)(F)C(F)(F)F)oc12 | -5.37%
CC(C)(C)OC(=O)COc1cc(OCC(=O)OC(C)(C)C)c2c(=O)cc(-c3ccccc3)oc2c1 | -8.59%
COC(=O)c1[nH]c(=O)c2ccccc2c1O | -11.7%
CCc1nc2ccccc2n1Cc1ccc(OC)c(OC)c1 | 2.55%
Clc1ccc2c(c1)[C@H]1OCC[C@H]1[C@@H](c1ccco1)N2 | 1.42%
CCc1cc2c(C)cc(=O)oc2cc1OC(=O)C1CCCN1C(=O)OC(C)(C)C (stereo not given) | 5.63%
CCOCCCNCc1cn(-c2ccc(F)cc2F)nc1-c1ccccc1C | 5.3%
Cn1c(=O)[nH]c2nnc(-c3ccc(Cl)c(Cl)c3)nc2c1=O | 1.34%
COc1ccc(CC(=O)N2CC3(C)CC2CC(C)(C)C3)cc1OC (stereo not given) | 12.2%
Cc1ccc(Nc2ncccc2C(=O)O)cc1C | -4.41%
CC(C)Cc1ccc(C(C)C(=O)Nc2ccc(O)cc2)cc1 (stereo not given) | -4.11%
